Data on 39 sequences can be found in the supplement of paper PMC6555819.

The assay deals with THRa:RXRa (NR concentration 90 nM, RXRa partner concentration 90 nM). As to the kind of experiment: PBM binding z-score (relative to random genomic background probes); higher = stronger binding; sequences stand for … in GC…GCGATTGACAGCGTAGAATGAAGG
In outline: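 Antibodies against each partner of ligand-free nuclear receptor dimers (one per run) detected binding on custom Agilent 4×180K protein-binding microarrays after 1 h incubation. The double-stranded probes had 34-nt variable regions carrying direct-repeat seeds, single-nucleotide variants, half-site ablations and random human genomic background sequences. Binding z-scores, from regression-normalized fluorescence, use the random background probes as reference.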
ATCTCTAGGTAAAGTCCAGTGAAAGATCGATAGA came in with a PBM binding z-score of 0.245.

For AGAACGAGGGCAATGAGTTGATAGGACGGGTGGC, the PBM binding z-score is 0.954.

In the case of ATGTCTAGGTAAAAGTTCAGTGAATCCCGAGGAT, the PBM binding z-score came to 1.11.

For the sequence ATACCAAGGGGATCGTGAGGTCGTTGATACTAAC, the PBM binding z-score worked out at 2.89.

Regarding GCGACTGGGGCAAAGCAGGTTACCGTAAGGTTGG, the PBM binding z-score was determined as 3.15.

Turning to ATAGCAAGGTGATCGTGAGGTCGTTGATACTAAC, the PBM binding z-score was 3.2.

In turn, TCATATAGGTAAAAGGTGAAAGTCGGTGTGGTAA showed a PBM binding z-score of 1.77.

AGAATGAGGTTATGCGTAGATCAGGGAAGAAAGT: the PBM binding z-score is 2.24.

In turn, CGTACGAGGGCATGAGTTGATAGCAAATGCCGAT yielded a PBM binding z-score of 1.37.

As to TCTTGTAGATCAAGCAGGTTAAGCAAGCCTGAGT, the PBM binding z-score was determined as 0.275.

For AATACAGGCTCACTAGGCCAGAGTAGGTACGAAT, the PBM binding z-score is -0.688.

Consider GGAACGAGGGCCAAGTTGATAGCATCTGTCGACG, for which the PBM binding z-score was -0.432.

Take CCTAGTTGGTCAGGAGGACACACACCGGATATGA: the PBM binding z-score was 1.28.

GCTTACGGGTCAAAGGTTATAGCTTGAATAGAAT came in with a PBM binding z-score of 3.57.

Consider TATACAGGGTCAAAGGCCCGAGTACGAATGTCGA, for which the PBM binding z-score amounted to 3.23.

Regarding TCTATAAGTTGAAGGGCAACCGACGAGTCCGTTT, the PBM binding z-score was 0.466.

The sequence CCAGACAGGTGAGCAGGTAACTCAGCCTCGATTA had a PBM binding z-score of 0.218.

On to ACTAGCAGGCCAATTTTGGGTCACTCAAACAAAG, for which the PBM binding z-score was 2.34.

In turn, CGTCCAAGTTCAAGGTCAGTGAAAGAGACTCGAA yielded a PBM binding z-score of 3.56.

CGTCCAAGATCAAAGGTCAGTGAAGAGATGACGG displayed a PBM binding z-score of 2.59.

For CGTCAAAGTTCAAGGTAACGTAACAGAAAGCAGC, the PBM binding z-score came to 3.

Regarding TGAATAAGGTTAAAGATCAGGGAACGTGGCGTCG, the PBM binding z-score came to 2.48.

For the sequence CGTCCAAGGTCAATGCTAGGTCAATGAAAGCATT, the PBM binding z-score was 4.57.

Take TAGCCTAGGTCATTGGGCCACTATAGTACGCATC: the PBM binding z-score came to 2.87.

Sequence GCACATAGGTAATACAAGGTGAAAGTCCGATTGT showed a PBM binding z-score of 4.19.

TCATATAGGTACAGGTGAAAGTCGAACGATATGA yielded a PBM binding z-score of 0.566.

Consider CCTCGGAGGACAACAGGAGGCCAGAGCTGCCAGA, for which the PBM binding z-score stood at 0.476.

CCTGCTAGGTCAGGGTCAGCTAATCTACAGTATG showed a PBM binding z-score of 3.48.

GCAGAGAGGTGAAACGCAGGTAACTCAGGGTGGC displayed a PBM binding z-score of 2.37.

CGAACTAGGTCAGTGACAGGACAGTGAATAGTAA: the PBM binding z-score came out at 1.98.

For the sequence GCTTATGGGTCAAAGGTTATAGCATGAATAGAAT, the PBM binding z-score stood at 3.41.

As to CCTTACGGGTCACTCCGGGTTATAGCATCGGAGT, the PBM binding z-score stood at 4.89.

GGAACGAGGGCACGTTGATAGCAGAGTTTGATGG displayed a PBM binding z-score of 1.41.

Sequence GGAACGAGGGCAAAGTTGATATCATCTGTCGACG yielded a PBM binding z-score of 1.32.

As for ACTACTAGTTGAGACGAGGGCAACCGATAGGTTG, the PBM binding z-score was 2.46.

Take CGTCCAAGGGCAAAGGTCAGTGAAGAGATGACGG: the PBM binding z-score is 3.45.

ATATGTAGGTTAGCTGGGTTCATTCAGACTAGGC returned a PBM binding z-score of 3.54.

For the sequence CCGAGTAGGTTATGGGTCATTCAGGCAACGGTGA, the PBM binding z-score came out at 2.29.

In the case of GCTGCTAGGTCAGGGTGGTCAGCTAACGGGTACG, the PBM binding z-score is 2.12.
